Reference: PubChem BioAssay AID1259343 (VanderVen Lab, College of Veterinary Medicine, Cornell …, 2017)
The campaign covered roughly 6,200 compounds. About 2,900 (47%) were called active. So high a share suggests a set chosen from earlier hits. This is one part of the list. A number with no mark means an inactive call. Cut-off read from the data, not from the text of the source: active = inhibition above about 50%; inactive = the rest.

Assay: Mycobacterium tuberculosis growth inhibition, primary screen (AID 1259343)
Conditions: inhibition: at 10 µM, active compounds read high; outcome: 10 uM

SMILES	inhibition
CCCCN1C(=O)C(=Cc2cccnc2)SC1=Nc1ccc(OC)cc1	87.8% (active)
Cc1ccnc(Nc2ccc(NCCNC(=O)Nc3cccc(Cl)c3C)nn2)c1	36.1%
CC(=O)N[C@H]1CCN(CC(=O)Nc2ccc(Cl)c(C)c2)C1	33.5%
Nc1nn(C(=O)CC2CCCO2)cc1-c1cccc(Cl)c1 (stereo not given)	83.6% (active)
Cc1ccc(C(=O)NCc2ccc(-c3ccc(O)cc3)cc2)o1	40.6%
CCc1ccc(Nc2ccc([N+](=O)[O-])c3nonc23)cc1	85.6% (active)
CCCc1ncc(CN2CCCC(C(=O)Nc3ccc(-c4cccc(OC)c4)cc3)C2)cn1 (stereo not given)	68.2% (active)
CC(=O)O[C@@H]1C[C@@]2(C)[C@H](c3ccoc3)C[C@H]3O[C@]32[C@]2(C)C(=O)C(O)=C3C(C)(C)C(=O)C=C[C@]3(C)C12 (stereo not given in full)	94.8% (active)
COc1cccc(C(C)N(C)Cc2nc(-c3cccc(Cl)c3)oc2C)c1 (stereo not given)	-0.61%
CC(C)c1ccc(S(=O)(=O)NCC2CCCO2)cc1 (stereo not given)	-25.1%
c1ccc(-c2ccc(-c3nccn3CCn3ccnc3)s2)cc1	-34.9%
COC(=O)CNC(=O)c1ccc([N+](=O)[O-])o1	44.5%
Cn1c(=NN=Cc2ccccc2C(F)(F)F)sc2ccccc21	-39.7%
CN(Cc1ccc(Br)cc1)C(=O)Nc1ccc(F)c(F)c1F	44.5%
O=C(COc1ccc([N+](=O)[O-])cc1)NCC1CCCCC1	-9.56%
COc1ccc(CC(=O)N(CC(=O)N2CCc3sccc3C2c2ccc(Cl)cc2Cl)Cc2ccc(F)cc2)cc1 (stereo not given)	3.26%
COc1ccc(CN2CCN(C(c3ccc(F)cc3)c3ccc(F)cc3)CC2)c(OC)c1OC	29.5%
CCOc1ccccc1-n1nnc(C(=O)Nc2ccc(C(C)=O)cc2)c1C	70% (active)
Brc1ccc2cc(Oc3ncccn3)ccc2c1	5.33%
COC(=O)c1ccc(CN(Cc2sccc2C)C2CC2)o1	98.5% (active)
CC(=O)C1=C(O)CC(c2ccccc2)SC1=Nc1ccccc1 (stereo not given)	57.6% (active)
CN(Cc1cccc2cnccc12)S(=O)(=O)NCc1ccccc1	20.2%
Cc1cc(Oc2ccc3c(C4CC4)noc3n2)ccc1F	58.7% (active)
O=c1c(Br)cccc(Br)c1O	99.7% (active)
Cc1ccc(NC(=O)NCCc2csc(C(C)C)n2)c(Cl)c1	25.8%
N#CC(C#N)=Cc1ccc(-c2ccc(F)cc2)o1	-20.9%
COc1ccc(NC(=O)c2ccsc2)cc1OC(F)F	54.8% (active)
Cc1ccc(CNc2nc3c(s2)CCCC3)cc1	74% (active)
Cc1ccccc1C1c2ccsc2CCN1C(C)C(=O)N1CCCN(S(=O)(=O)c2ccc(C(C)(C)C)cc2)CC1 (stereo not given)	77.4% (active)
O=c1cc2c(nn1Cc1ccc(Br)cc1F)CCCC2	-5.6%
